High-throughput results from PubChem BioAssay.
Compounds with a hit are over-represented: about 8.7% of the library has one in this group of screens.
Pf growth 48h = inhibits P. falciparum growth in the first generation, 48 h; AID 504832; P. falciparum luciferase growth in erythrocytes, 48 h; 5.9% of 310,000 active; Potency, µM (titrated, usually from 28.7 µM), for the others: top-dose activity change, negative = inhibition, most hits filed as inhibitors
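First compound was added to culture medium, then infected red cells at 0.1% parasitemia and 2% hematocrit (final). After incubation at 37 C under 5% CO2, luciferase detection reagent was dispensed and light output recorded.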
AMA1-RON2 inh = inhibitors of Plasmodium falciparum AMA1-RON2 interaction; AlphaScreen AMA1-biotinylated RON2 peptide binding; Potency, µM (doses to about 58.2 µM), for the others: top-dose activity change, negative = inhibition, most hits filed as inhibitors; 0.2% of 360,000 active;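 note: 0% = vehicle wells and -100% = peptide control; nearly all actives have a fitted effect of over 45% in size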
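AMA1 (3D7) with his tag at 25 nM final met compounds first, then biotinylated RON2 peptide at 25 nM; detection used donor plus acceptor beads, 10 µg/mL apiece, read by AlphaScreen after 30 min at room temperature.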
Pf growth 96h = P. falciparum growth inhibition at 96 hours; Potency, µM (highest dose often 28.7 µM), inactives show at the highest dose activity change, negative = inhibition, hits mostly inhibitors; 6.9% of 320,000 active; P. falciparum luciferase reporter growth, 96 h
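Parasite growth measured via integrated firefly luciferase reporter in P. falciparum. Infected erythrocytes at 2% hematocrit, 0.05% parasitemia final were treated 96 hours at 37 C under 5% CO2, and luminescence was read.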
VACV Venus inh = vaccinia inhibition (Venus reporter). Potency, µM (highest dose often 36.5 µM), without a hit: at the highest dose activity change, negative = inhibition, hits mostly inhibitors. 0.46% of 330,000 active. Vaccinia virus Venus reporter expression, fluorescence; calls by dose curve; tested in A549 cells; note: nearly all actives have a fitted effect of over 30% in size
Vaccinia mCherry = inhibitors of vaccinia virus infection (mCherry reporter signal). AID 720579. Potency, µM (highest dose often 36.5 µM), for inactives: at the highest dose activity change, negative = inhibition, most hits filed as inhibitors. Vaccinia virus mCherry reporter infection, fluorescence. 0.63% of 310,000 active; calls by dose curve; tested in A549 cells; note: nearly all actives have a fitted effect of over 35% in size
* marks the source's active call; other numbers are inactive results; i = inactive; ? = inconclusive; / = no result shown; [ ] = dose if it differs, or a comment. Unless noted, calls come from the whole dose curve; as a rule, active = well fitted curve in the direction sought with a large enough effect; inconclusive = small, poorly fitted or top-dose-only effect, or another doubt; inactive = no such curve, though single readings can be large; an effect the other way counts as inactive or inconclusive. Unless noted, % is set by controls: 0 for no effect and ±100 for the full control effect; potency is the fitted concentration of half-maximal effect.

SMILES | Pf growth 48h | AMA1-RON2 inh | Pf growth 96h | VACV Venus inh | Vaccinia mCherry
COc1ccc(-c2cc(-c3ccc(O)cc3)nc(N)c2C#N)cc1 | ? | 30.3% | -19.4% | / | /
CCc1ccc(NC(=O)c2ccc(-n3cncn3)c([N+](=O)[O-])c2)cc1 | 11.7µM* | -16.3% | ? | -18.1% | -26.2%
COc1ccc(CCN(C(=O)C(F)(F)F)C(C(=O)NC2CCCCC2)c2cccs2)cc1 (stereo not given) | 9.28µM* | -0.5% | ? | -20.9% | i
CC1=CC(=C(C#N)c2nc3ccccc3s2)C=C(C)N1Cc1ccco1 | 3.29µM* | 24.4% | / | -2.6% | -14.8%
CC(C)(C)c1cc(CN2CCOCC2)c(C(=O)O)o1 | 10.8% | -5.3% | 3.29µM* | -10.0% | -10.2%
Cc1cccc(/C=N\NC(=O)c2ccc(Cl)cc2)c1O | ? | -13.4% | -20.5% | ? | 2.51µM*
CCNc1nc(OCCNC(C)=O)nc(N(C)C)n1 | 66.1% | -21.9% | 1.47µM* | / | /
O=C1C=CC(=O)c2c(O)cccc21 | / | / | / | -15.0% | -21.2%
O=S(=O)(N1CCCCC1)n1c(Cc2ccccc2)nc2ccccc21 | 11.7µM* | 16.2% | / | -8.6% | -15.4%
CCOc1ccccc1NC(=O)C1CCN(S(=O)(=O)c2ccc3[nH]c4c(c3c2)CCCCC4)CC1 | / | / | / | -14.6% | -15.2%
O=C(CSc1ccc(Cl)cc1)Nc1cccc(-c2nc3ccccc3[nH]2)c1 | 3.7µM* | -15.9% | ? | ? | -10.4%
COC(=O)c1c(C)[nH]c(C=Nc2ccc(OC)cc2)c1C | 4.9% | -12.6% | 103.9% | -7.4% | i
Cc1ccc(O)c(NC(=O)c2ccc(Br)c(S(=O)(=O)N3CCCCC3)c2)c1 | / | / | / | ? | -29.5%
CN(C)c1ccc(CNC(=O)C2(C)Cc3c(-c4ccc5c(c4)OCO5)ccnc3O2)cc1 (stereo not given) | / | 28.2µM* | / | ? | -14.5%
CC(=O)ON(C(C)=O)c1ccc(/C=C2/C=Cc3ccccc32)cc1 | / | / | / | -22.1% | -1.6%
CN(CCc1ccccc1)C1CCCN(S(=O)(=O)CC(F)(F)F)C1 (stereo not given) | -7.6% | -5.3% | 10.4µM* | ? | ?
S=C(c1cn(CCOc2ccccc2)c2ccccc12)N1CCCC1 | 11.7µM* | -22.0% | ? | ? | ?
O=C(Nc1ccc(Cl)c(S(=O)(=O)N2CCCCC2)c1)c1cccnc1 | 11.7µM* | 0.4% | ? | / | /
COc1cc(-c2nc(Cc3c(F)cccc3Cl)no2)cc(OC)c1OC | 11.7µM* | 25.5% | ? | / | /
CC1(C)Cc2c(c(-c3ccco3)nc3sc4c(NCC5CCCO5)ncnc4c23)CO1 (stereo not given) | -1.5% | 5.5% | ? | -13.7% | 8.2%
Cc1cccc2nc(-c3ccccn3)c(Nc3ccc(F)cc3)n12 | / | / | / | ? | 10µM*
Cc1nn(C)c(Oc2ccccc2)c1CCNC(=O)CCl | ? | -1.0% | 10.4µM* | / | /
COc1ccc(-c2nnn(Cc3ccccc3)n2)cc1 | 42.4% | -3.0% | 13.1µM* | -14.9% | -13.4%
CCN(C(=O)CSc1nc2ccccc2n1CC(=O)Nc1ccc(F)cc1F)c1ccccc1 | / | / | / | -12.5% | -1.3%
CC(C)N(c1ccccc1)c1ccc(NC(=O)[C@@H]2O[C@H](CO)[C@H](O)[C@H](O)[C@H]2O)cc1 | / | 12.1% | / | 0.3% | i
SMILES | Pf growth 48h | AMA1-RON2 inh | Pf growth 96h | VACV Venus inh | Vaccinia mCherry
C#CCN(C[C@@H]1[C@@H](OC(=O)NC2CCCC2)[C@@H](OC(=O)NC2CCCC2)Cn2c(=O)ccc(=O)n21)S(=O)(=O)c1ccc(C)cc1 | / | 6.5% | / | 7.94µM* | ?
CN(C(=O)c1ccc(-c2nn(C)c(=O)c3ccccc23)cc1)C1CCCCC1 | 11.7µM* | -15.3% | 13.3% | -26.8% | -25.7%
O=C(Nc1ccc(-c2nc3cc(Cl)ccc3c(=O)o2)cc1)c1ccco1 | 5.2% | -10.6% | ? | 1.0% | -3.8%
Cc1ccccc1NS(=O)(=O)c1cc(C(=O)NCCC2=CCCCC2)ccc1C | ? | 6.1% | ? | -25.0% | ?
COc1ccc2c(c1)c1c(c(=O)n(Cc3ccccc3)c(=O)n1CC(=O)NCc1ccccc1Cl)n2C | / | / | / | 15.5% | 1.3%
CC1=C(C(=O)Nc2ccccc2C)C(c2cccs2)n2nc(SCc3ccccc3)nc2N1 (stereo not given) | / | / | / | -22.3% | ?
Cc1nc(C(=O)N(Cc2cc3ccc(F)cc3nc2N2CCC(O)CC2)CC2CCCO2)cs1 (stereo not given) | / | / | / | -5.8% | -11.8%
C=CCn1c(=O)/c(=C/c2ccc(O)cc2)s/c1=C(/C#N)c1nnc2n1CCCCC2 | ? | -2.2% | ? | 180.1% | 0.3%
O=C1[C@H](O)[C@@H](O)C(=O)N1Cc1ccccc1 | 7.3% | -0.8% | -4.9% | -10.8% | -12.4%
COC(=O)C1=C(C)N(C(C)C)C(=O)C1(NC(=O)c1ccccc1OC)C(F)(F)F (stereo not given) | / | / | / | -10.2% | -25.0%
O=C(N/N=C/c1ccccn1)c1ccc(NC(=O)c2ccccc2Cl)cc1 | -24.5% | 40.9% | -13.4% | -1.4% | -27.7%
CCn1c(C)cc(/C=C2\NC(=O)N(Cc3ccccc3)C2=O)c1C | / | 9.7% | ? | -2.9% | i
CC(=O)Nc1ccc(S(=O)(=O)NC2CCCCCC2)cc1 | 1.5% | 4.9% | -9.8% | -15.0% | -27.2%
CCCc1cc(=O)oc2c3c(cc(OCC(=O)NCc4ccccn4)c12)OC(C)(C)CC3 | 11.7µM* | 7.1% | 14.7µM* | -11.4% | -6.0%
COc1ccc(C(CC(=O)N2CCOCC2)c2c(OC)cc(OC)c3c(-c4ccccc4)cc(=O)oc23)cc1 (stereo not given) | 10.4µM* | 1.3% | ? | -27.5% | -13.1%
Cc1ccc(C)c(CN2CCCN(CC(=O)Nc3ccc(C)c(C)c3)S2(=O)=O)c1 | / | / | / | -13.2% | -15.3%
COc1ccc(S(=O)(=O)N2CCCCC2)cc1NC(=O)CCCOc1ccccc1 | ? | 19.6% | -18.0% | / | /
Cc1ccc(Nc2nnc(-c3ccc(C)c(S(=O)(=O)N4CCN(C)CC4)c3)c3ccccc23)c(C)c1 | / | / | / | -14.2% | -20.0%
COCCCNC(=O)CCC(=O)N1Cc2ccccc2Oc2ncccc21 | / | / | / | -0.2% | -10.9%
CN1CCN(c2cc(N3CCN(C(=O)c4ccco4)CC3)c3c4c(onc24)-c2ccccc2C3=O)CC1 | ? | 17.8µM* | 44.6% | / | /
C=CCn1c(O)c(N=NC(=S)Nc2ccccc2F)c2cc(S(=O)(=O)N3CCOCC3)ccc21 | 6.57µM* | 37.4% | 34.6% | -20.5% | -27.4%
CCCn1c(Nc2nc3ccccc3n2C)nc2ccccc21 | 7.38µM* | 28.4% | 7.38µM* | / | /
CN(CC(=O)Nc1ccccc1Br)C(=O)c1ccccc1Cc1ccccc1 | ? | 3.9% | -26.3% | / | /
COc1ccc(CCN(C)C2CCCN(S(=O)(=O)N(C)C)C2)cc1OC (stereo not given) | / | -3.9% | / | 2.2% | -0.2%
